Experimental data reported in the supplement of paper PMC12669032.

system: Odoribacter splanchnicus; test: growth AUC relative to DMSO control (median of replicates) (fraction); higher = more growth (less inhibition), active = hit call of the paper; conditions: 20 µM; 24 h
Method in brief: (§1)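 Hourly OD600 readings over 24 h tracked anaerobic gut bacterial monocultures grown at 37 °C in mGAM from OD600 0.05 with 20 µM compound (1% DMSO). After the minimum OD was set to 0, area under the growth curve was normalised to the plate median of solvent-only wells, or to row and column medians on the industrial chemical plate. Values are medians of three biological replicates grown on separate days.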

Growth AUC, inactive:
CCCCCCCC/C=C\CCCCCCCCCCCC(=O)O 1
S=C([S-])NCCNC(=S)[S-].S=C([S-])NCCNC(=S)[S-].[Mn+2].[Zn+2] 0.967
Cc1cc(C)cc(OCC(C)Nc2nc(N)nc(C(C)(C)F)n2)c1 (stereo unspecified) 0.992
CCOc1ccc(C2(C(=O)OC(C#N)c3cccc(Oc4ccccc4)c3)CC2(Cl)Cl)cc1 (stereo unspecified) 1.03
CCNc1nc(NCC)nc(OC)n1 1.01
O=c1cccc2n1CCn1c-2cccc1=O 0.982
CCOCOc1ccc(C(=O)Nc2cccc(Cl)c2Cl)cc1 0.975
Cn1cc(C(=O)Nc2ccccc2-c2cc(F)c(F)c(F)c2)c(C(F)F)n1 0.964
CCOCN(C(=O)C(=O)O)c1c(C)cccc1CC 0.991
NC(Cn1cncn1)C(=O)O (stereo unspecified) 0.967
N#Cc1ccc(CC(=NNC(=O)Nc2ccc(OC(F)(F)F)cc2)c2cccc(C(F)(F)F)c2)cc1 (mixture of isomers) 1.02
C=O 1.03
COC(=O)c1ccc(C(=O)OC)cc1 0.989
N#Cc1c(N)nc(NC2CC2)nc1N 1.01
C#CCN(C)c1c(C#N)cnn1-c1nn2c(c1Cl)CCCC2 1.05
NS(=O)(=O)[O-].[NH4+] 0.988
O=C(O)Cc1c[nH]c2ccccc12 0.983
CCc1nc2ncnn2c(N)c1CCCC(=O)O.Cl 0.952
Cc1cc(C)cc(O)c1 0.988
CCOC(=O)/C(Cl)=C/c1cc(N2C(=O)C3=C(CCCC3)C2=O)ccc1Cl 1.1
c1ccc2c(c1)Cc1ccccc1-2 1.05
CCSc1nc(NC(C)C)nc(NC(C)C)n1 0.968
c1ccc2cc3ccccc3cc2c1 0.999

system: Parabacteroides distasonis; test: as above; conditions: 20 µM; 24 h
Method in brief: as §1

Growth AUC, active:
O.O=C(Nc1ccc(Cl)c(Cl)c1)Nc1cc(Cl)ccc1Oc1ccc(Cl)cc1S(=O)(=O)[O-].[Na+] 0.494

Growth AUC, inactive:
N#Cc1cc(Cl)c(O)c(Cl)c1 0.956
CCc1cccc(C)c1N(C(=O)C(=O)O)C(C)COC (stereo unspecified) 1.02
CCC([O-])=C1C(=O)CC(C(=O)[O-])CC1=O.[Ca+2] (stereo unspecified) 0.993
COC1CCC2(CC1)NC(=O)C(c1cc(C)ccc1C)C2O (stereo unspecified) 1.07
NC(=O)c1nn(-c2c(Cl)cc(C(F)(F)F)cc2Cl)c(N)c1S(=O)C(F)(F)F (stereo unspecified) 1.02
Cc1nn(C)c(F)c1C(=O)Nc1ccccc1C(C)CC(C)C (stereo unspecified) 0.96
CCOC(=O)c1nc(C(Cl)(Cl)Cl)n(-c2ccc(Cl)cc2Cl)n1 0.899
CCCCOCN(C(=O)CS(=O)(=O)[O-])c1c(CC)cccc1CC.[Na+] 1
CCc1cccc(CC)c1N(COC)C(=O)CS(=O)(=O)[O-].[Na+] 1
CCN(CC)C(=O)c1cccc(C)c1 1.01
COC(=O)c1c(Cl)ccc(Cl)c1OC 1.05
CCN(CC)c1nc(C)cc(=O)[nH]1 1
CC(C)CNC(=O)N1CCNC1=O 0.956
COC(=O)c1ccccc1S(=O)(=O)NC(=O)n1nc(OCC(C)O)n(C)c1=O (stereo unspecified) 1.03
CCCNCCOc1c(Cl)cc(Cl)cc1Cl 0.972
CCCCCCCC/C=C\CCCCCCCCCCCC(=O)O 0.914
S=C([S-])NCCNC(=S)[S-].S=C([S-])NCCNC(=S)[S-].[Mn+2].[Zn+2] 1.01
Cc1cc(C)cc(OCC(C)Nc2nc(N)nc(C(C)(C)F)n2)c1 (stereo unspecified) 0.835
CCOc1ccc(C2(C(=O)OC(C#N)c3cccc(Oc4ccccc4)c3)CC2(Cl)Cl)cc1 (stereo unspecified) 0.93
CCNc1nc(NCC)nc(OC)n1 1.04
O=c1cccc2n1CCn1c-2cccc1=O 1.04
CCOCOc1ccc(C(=O)Nc2cccc(Cl)c2Cl)cc1 0.976
